Our source for the growth inhibition values is PubChem BioAssay (NCI).

Each structure is given as a SMILES string. The panel holds about 79,000 compounds, 15% with a hit somewhere; the sample as a whole holds those more often. Values without a mark were called inactive. The source made the active and inactive calls. Rule as the data show it: active = growth inhibition above about 70%; inactive = the rest.

The assay is described as follows: NCI Yeast Anticancer Drug Screen. Data for the mlh1 strain (AID 171).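 Also: 0% = growth of vehicle-treated control cultures of the same strain.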 The settings on record: S. cerevisiae mlh1 strain growth inhibition; at 100.0 µM; hits give high values. In outline: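 Inhibition values reflect reduced yeast growth in the presence of compound, referenced to vehicle controls, using a strain chosen for its alteration in DNA repair or cell cycle control.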
For the molecule `NC1CCCCC1N.Nc1c(N=Nc2ccc(-c3ccc(N=Nc4cc(S(=O)(=O)[O-])c5ccccc5c4N)cc3)cc2)cc(S(=O)(=O)[O-])c2ccccc12.[OH3+].[OH3+].[Pt+4]`, the growth inhibition was 65%. For the molecule `COC(=O)CCC(NC(=S)N/N=C(\C)c1ccccn1)C(=O)OC` (configuration not stated), the growth inhibition is 92% (active). Consider `NC(=O)C(=O)NNc1ccccc1`, for which the growth inhibition is 98% (active).

With `COc1cc(C2SCC(=O)N2c2ccc(-c3ccc(-n4c(-c5ccccc5)nc5ccccc5c4=O)cc3)cc2)ccc1O` (configuration not stated), the growth inhibition is 20%. With `COc1ccc(/C=C/c2sc3ccccc3[n+]2CCCCI)cc1OC`, the growth inhibition is 97% (active). On to `Cc1c(C(C)C)cc(OCCO)cc1C(C)C`, for which the growth inhibition was 26%. As for `Cc1cc(NCCCCCCCCNc2cc(C)nc3cc(N)ccc23)c2ccc(N)cc2n1`, the figure is 94% (active); as for `C=C(Cl)COC(=O)Nc1cccc(Cl)c1`, 97% (active); as for `CC(=O)OC1CC2C(C)(C)C(=O)C=C[C@]2(C)C2CCC3(C)C(=CCC3[C@H](CO)C[C@H](O)C(=O)C(C)(C)O)[C@]12C` (some centres not stated), 92% (active).

Regarding `COc1ccc(/C=C/C(=O)c2ccccc2)cc1OC`, the growth inhibition was 95% (active). Turning to `COc1c(O)c(C=O)c(Br)c(C=O)c1O`, the growth inhibition is 95% (active). As for `O=[N+]([O-])c1cc(Cl)cnc1Br`, the figure is 27%. `Cc1ccc2c(c1)C1(SC(C)C(=O)N1c1ccc(Cl)cc1)C(=O)N2` (configuration not stated): the growth inhibition was 99% (active). On to `COc1cc(CSc2ccc(O)cc2)cc(O)c1O`, for which the growth inhibition is 3%. Regarding `Cc1ccc2c3ccc4c(c3n(C)c2c1)C(=O)C=CC4=O`, the growth inhibition was 81% (active). Turning to `O=C(Nc1ccc(Cl)cc1)Nc1nnc2nc(C(C(=O)c3cccc([N+](=O)[O-])c3Cl)c3nc4nnc(NC(=O)Nc5ccc(Cl)cc5)n4[nH]c3=O)c(=O)[nH]n12`, the growth inhibition was 35%. Turning to `O=C(O)C1CC(c2ccccc2)=NN1c1ccccc1` (configuration not stated), the growth inhibition was 96% (active).

As to `CCCCc1ccc(-n2c(C)c(COC(=O)NC)c(COC(=O)NC)c2C)cc1`, the growth inhibition is 87% (active).

In the case of `CCC(=O)c1cc(C(=O)C(=S)SC)cc(C(=O)C(=S)SC)c1`, the growth inhibition is 93% (active).

For `CCn1c(O)c(C=Nc2ccccc2)s/c1=N/Nc1nc(-c2ccccc2)cs1`, the growth inhibition is 12%.

For the molecule `Cc1ccccc1N=C(NO)c1ccccc1`, the growth inhibition is 95% (active). In the case of `Cc1nc2ccccc2nc1NNc1ccccc1`, the growth inhibition was 41%.
